Where “and” joins values, the source holds several entries; their conditions need not be identical. Identical values can stand only once. Records with an inconclusive call do not appear. Where a call stands in place of a potency, no number is given. Unmarked numbers belong to inactive results. Calls of active or inactive are those of the source. Calls come from the whole dose curve; as a rule, active = well fitted curve in the direction sought with a large enough effect; inconclusive = small, poorly fitted or top-dose-only effect, or another doubt; inactive = no such curve, though single readings can be large; an effect the other way counts as inactive or inconclusive. Peptide text beside a SMILES is read from it. * marks the point of attachment. PhAc = O=C(Cc1ccccc1)*
Experiments:
[1] = biological target: Cellular tumor antigen p53 (Homo sapiens) (UniProt P04637); experiment: Primary qHTS for small molecule compounds that upregulate eGFP-tagged delta133p53alpha (in N-terminal) cells. (AID 2060322); conditions: NCI-H358 eGFP-delta133p53alpha fluorescence, 24 h; activation: hits give high values; note: nearly all actives have a fitted effect of over 75% in size; note: potency is the fitted concentration of half-maximal effect;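 for activation: cells pre-induced with doxycycline then dosed without doxycycline; series mostly up to about 56 µM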
Summary of the method: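 NCI-H358 cells pre-induced 24 h with 10 ng/ml doxycycline for eGFP-delta133p53alpha, plated dox-free and exposed 24 h at 37C to titrated compounds. Fixed, Hoechst-stained; gated GFP peak intensity by laser scanning cytometry, normalized to DMSO (0%) and 57.5 uM 5-azacytidine (100%).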

[2] = biological target: Aldehyde dehydrogenase, mitochondrial (Homo sapiens) (UniProt P05091); experiment: qHTS for Inhibitors of the Aldehyde Dehydrogenase Family (ALDH2) Primary screen (AID 2061308); note: nearly all actives have a fitted effect of over 55% in size
[3] = biological target: Retinaldehyde dehydrogenase 3 (Homo sapiens) (UniProt P47895); experiment: qHTS for Inhibitors of the Aldehyde Dehydrogenase Family (ALDH1A3) Validation screen (AID 2061312); note: nearly all actives have a fitted effect of over 45% in size
[4] = biological target: Retinaldehyde dehydrogenase 3 (Homo sapiens) (UniProt P47895); experiment: qHTS for Inhibitors of the Aldehyde Dehydrogenase Family (ALDH1A3) Primary screen (AID 2061315)

Cellular tumor antigen p53 (Homo sapiens), sequence (P04637 whole entry, looked up): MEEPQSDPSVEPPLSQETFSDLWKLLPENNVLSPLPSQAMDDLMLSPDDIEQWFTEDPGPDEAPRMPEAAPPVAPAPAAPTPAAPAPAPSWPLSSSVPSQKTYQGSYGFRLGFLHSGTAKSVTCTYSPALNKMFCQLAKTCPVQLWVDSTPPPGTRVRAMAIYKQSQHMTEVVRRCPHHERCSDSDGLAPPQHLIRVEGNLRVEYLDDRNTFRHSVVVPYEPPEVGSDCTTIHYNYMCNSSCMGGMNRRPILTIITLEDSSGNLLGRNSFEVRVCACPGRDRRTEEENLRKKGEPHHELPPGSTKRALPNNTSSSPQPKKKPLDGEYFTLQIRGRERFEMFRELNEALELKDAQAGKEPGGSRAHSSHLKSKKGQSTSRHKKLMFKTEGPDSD

| Structure (SMILES) | activation [1] | Potency [2] | Potency [3] | Potency [4] | Potency [1] | activity change, negative = inhibition [2] | activity change, negative = inhibition [3] | activity change, negative = inhibition [4] |
| --- | --- | --- | --- | --- | --- | --- | --- | --- |
| CCOc1ccc(CCNC(=O)c2cc3sc(Cl)cc3n2C)cc1OCC | -10.5% | inactive | inactive | inactive |  |  |  |  |
| COc1ccc2cc(-c3cc(-c4cc(Cl)cc(Cl)c4)nn3C(C)c3ccc(C(=O)NCCC(=O)O)cc3)ccc2c1 (centres undefined) | 29.1% | inactive | inactive | inactive |  |  |  |  |
| CC(OC1OCCN(Cc2n[nH]c(=O)[nH]2)C1c1ccc(F)cc1)c1cc(C(F)(F)F)cc(C(F)(F)F)c1 (centres undefined) | 20.5% | inactive | inactive | inactive |  |  |  |  |
| O=C(NS(=O)(=O)c1ccc(Br)s1)c1ccc(Cl)cc1Cl | -12.4% | inactive | inactive | inactive |  |  |  |  |
| CCOC(CN1CCN(CC(C)C(=O)c2ccccc2)CC1)c1ccccc1 (centres undefined) | -4.18% and 4.3% | inactive | inactive | inactive |  |  |  |  |
| CC1(C)Oc2ncnc(N)c2N=C1c1ccc(C23CCC(CC(=O)O)(CC2)CC3)cc1 | -11.9% | inactive | inactive | inactive |  |  |  |  |
| Cc1ccccc1C(=O)Nc1ccc(C(=O)N2CCCC(N(C)C)c3ccccc32)cc1 (centres undefined) |  | inactive | inactive | inactive | 3.89 µM (active) |  |  |  |
| CN[C@@H]1[C@@H](O)[C@@H](O[C@@H]2[C@@H](O)[C@H](O[C@H]3O[C@H](CN)[C@@H](O)[C@H](O)[C@H]3O)[C@@H](N)C[C@H]2NC(=O)[C@@H](O)CN)OC[C@]1(C)O | -2.86% | inactive | inactive | inactive |  |  |  |  |
| CN(C)C(=O)C(O)C(Cc1ccccc1)NC(=O)c1cc2cc(Cl)ccc2[nH]1 (centres undefined) | -1.43% | inactive | inactive | inactive |  |  |  |  |
| COc1ccc(NC(=O)c2ccc(C(=N)N(C)C)cc2)c(C(=O)Nc2ccc(Cl)cn2)c1 | -8.59% | inactive | inactive | inactive |  |  |  |  |
| CCOC(=O)CNC(=O)[C@@H]1CCCN1C(=O)Cc1ccccc1 (PhAc-Pro-Gly-OEt) | 13.8% | inactive | inactive | inactive |  |  |  |  |
| Nc1nc2c(ncn2[C@@H]2O[C@H](CO)[C@@H](O)[C@H]2O)c(=O)[nH]1 | -1.43% | inactive | inactive | inactive |  |  |  |  |
| c1ccc(-c2csc(N3CCOCC3)n2)cc1 | -7.16% | inactive | inactive | inactive |  |  |  |  |
| Cn1c2ccc(F)cc2c2c(C(=O)N3CCCC3)cn(-c3ccccc3)c(=O)c21 | -5.25% | inactive | inactive | inactive |  |  |  |  |
| CCc1cnc(N2CCC(c3nc(COc4ccc(-n5cnnn5)cc4)cs3)CC2)nc1 | 2.86% | inactive | inactive | inactive |  |  |  |  |
| O=C(NCCN1CCN(c2cccc3c2OCCO3)CC1)c1ccc(F)cc1 | -9.07% | inactive | inactive | inactive |  |  |  |  |
| COc1ccccc1N1CCN(CC(C(=O)NC(C)(C)C)c2ccccc2)CC1 (centres undefined) | -12.4% | inactive | inactive | inactive |  |  |  |  |
| OCC(O)CN1CCN(c2ccccc2)CC1 (centres undefined) | -0.837% and 0.955% | inactive | inactive | inactive |  |  |  |  |
| CCOC(=O)C(CCc1ccccc1)NC1CSC(c2cccs2)CN(CC(=O)O)C1=O (centres undefined) | -0.477% | inactive | inactive | inactive |  |  |  |  |

| Structure (SMILES) | activation [1] | Potency [2] | Potency [3] | Potency [4] | Potency [1] | activity change, negative = inhibition [2] | activity change, negative = inhibition [3] | activity change, negative = inhibition [4] |
| --- | --- | --- | --- | --- | --- | --- | --- | --- |
| O=S(=O)(Cc1ccccc1)Nc1ccc(-c2ccc3c(cnn3-c3ccc(F)cc3)c2)c(C(F)(F)F)c1 | -1.91% | inactive | inactive | inactive |  |  |  |  |
| CCc1cc2c(=O)c(-c3nc4ccccc4s3)coc2c(CN2CCCCC2)c1O | 0.955% | inactive | inactive | inactive |  |  |  |  |
| CC(C)C(=O)c1cn(CC(=O)COc2ccc(Oc3ccccc3)cc2)c2ccc(C(=O)O)cc12 | 6.68% | inactive | inactive | inactive |  |  |  |  |
| Cc1nc(C(=O)N2CCC[C@H]2Cc2nnc(-c3ccccc3)o2)c(-c2ccccc2F)s1 | 3.82% | inactive | inactive | inactive |  |  |  |  |
| CN(C)CCOc1cc(NS(=O)(=O)c2c(Cl)cc(C(F)(F)F)cc2Cl)ccc1Cl | 0.477% | inactive | inactive | inactive |  |  |  |  |
| CCOC(=O)CCC(=O)O[C@H]1[C@H](O[C@@H]2[C@@H](C)[C@H](O[C@H]3C[C@@](C)(OC)[C@@H](O)[C@H](C)O3)[C@@H](C)C(=O)O[C@H](CC)[C@@](C)(O)[C@H](O)[C@@H](C)C(=O)[C@H](C)CC2(C)O)O[C@H](C)C[C@@H]1N(C)C (some centres undefined) | 9.55% | inactive | inactive | inactive |  |  |  |  |
| CC(C)Oc1ccc(-c2cnc3c(-c4ccnc5ccccc45)cnn3c2)cc1 | -6.21% | inactive | inactive | inactive |  |  |  |  |
| CCCC(C(=O)O)c1c(C)nc2ccc(Cl)cc2c1-c1ccccc1 (centres undefined) | -1.91% | inactive | inactive | inactive |  |  |  |  |
| O=C(NCCCc1ccccc1)C1CCC(CNS(=O)(=O)c2cccc3nsnc23)CC1 (centres undefined) | -3.34% | inactive | inactive | inactive |  |  |  |  |
| CCOc1ccc(C(Nc2ccccn2)c2ccc3ccc(C)nc3c2O)cc1C (centres undefined) | 19.6% | inactive | inactive | inactive |  |  |  |  |
| C=CC(=O)N1CCN(C(=O)c2cc(-c3cc(Cl)ccc3Cl)c(Cl)cc2OC)CC1 | -7.64% | inactive | inactive | inactive |  |  |  |  |
| CNS(=O)(=O)CC1CCC(N(C)c2ncnc3[nH]ccc23)CC1 (centres undefined) | -0.477% | inactive | inactive | inactive |  |  |  |  |
| COc1ccc(C(=O)n2c(C)c(Cc3cccc(O[C@@H](C)C(=O)O)c3)c3cc(OC(F)(F)F)ccc32)cc1 | -3.82% | inactive | inactive | inactive |  |  |  |  |
| CC1(C)CCC(C)(C)c2cc([C@@H](O)C(=O)Nc3ccc(C(=O)O)cc3F)ccc21 | -4.77% | inactive | inactive | inactive |  |  |  |  |
| CN(C)CCCNc1nc(CN2CCN(C(c3ccc(Cl)cc3)c3ccc(Cl)cc3)CC2)nc2ccccc12 | 16.2% | inactive | inactive | inactive |  |  |  |  |
| COc1cccc(N2CCN(C3=Nc4c(F)cccc4[C@H](CC(=O)O)N3c3cc(C(F)(F)F)ccc3OC)CC2)c1 | -5.73% | inactive | inactive | inactive |  |  |  |  |
| CC(C)N(CCCCOCC(=O)NS(C)(=O)=O)c1cnc(-c2ccccc2)c(-c2ccccc2)n1 | -4.77% | inactive | inactive | inactive |  |  |  |  |
| NS(=O)(=O)c1ccc(N2N=C(c3ccccc3)CC2c2ccccc2)cc1 (centres undefined) | -18.6% | inactive | inactive | inactive |  |  |  |  |
| N[C@@H](CC(=O)N1CCn2c(nnc2C(F)(F)F)C1)Cc1[nH]nc2c(F)c(F)ccc12 | -3.82% | inactive | inactive | inactive |  |  |  |  |

| Structure (SMILES) | activation [1] | Potency [2] | Potency [3] | Potency [4] | Potency [1] | activity change, negative = inhibition [2] | activity change, negative = inhibition [3] | activity change, negative = inhibition [4] |
| --- | --- | --- | --- | --- | --- | --- | --- | --- |
| Cc1cc(-n2c(=O)[nH]c(=O)n(C)c2=O)ccc1Oc1ccc(SC(F)(F)F)cc1 | -10.5% | inactive | inactive | inactive |  |  |  |  |
| CCCn1c(=O)c2[nH]c(-c3ccc(OCC(=O)O)cc3)nc2n(CCC)c1=O | -5.73% | inactive | inactive | inactive |  |  |  |  |
| COc1ccc(-c2csc(NC(=O)[C@H]3CCCCN3S(=O)(=O)c3ccc(C)cc3)n2)cc1 | -8.59% | inactive | inactive | inactive |  |  |  |  |
| O=C(NCC1(N2CCN(c3ccccc3)CC2)CCOCC1)c1cccnc1Sc1ccccc1 | -3.34% | inactive | inactive | inactive |  |  |  |  |
| Cc1cccc2c1CC[C@H](CN1CCC(c3c(Cl)cccc3Cl)CC1)C[C@@H]2O | 11.9% and -7.16% | inactive | inactive | inactive |  |  |  |  |
| O=C(O)C1CN(Cc2ccc(-c3nc4cc(Cc5ccccc5F)ccc4s3)c(F)c2)C1 | -12.4% |  |  |  |  | -1.77% [at 11.2 µM] | -10% [at 20.1 µM] | -4.23% [at 11.2 µM] |
| O=C(NCC1CCN(Cc2cccc(Cl)c2)CC1)[C@@H]1CCCN(c2ncnc3c2nc2n3CCCC2)C1 | 0% | inactive | inactive | inactive |  |  |  |  |
| CCCC(Nc1nc(-c2ccc(NC(=O)NCC)c(OC)c2)ncc1C)c1cccnc1 (centres undefined) | -2.86% | inactive | inactive | inactive |  |  |  |  |
| COc1cc(Nc2nc3c(s2)CCCC3c2ccc(F)cc2)ccc1-n1cnc(C)c1 (centres undefined) | -13.4% | inactive | inactive | inactive |  |  |  |  |
| CC(F)(F)CN1CCOc2c(nn(-c3ccccc3Cl)c2-c2ccc(Cl)cc2)C1=O | 10% | inactive | inactive | inactive |  |  |  |  |
| CC1(C)CC(NC(=O)C(=O)Nc2ccc(Cl)cc2)CC(C)(C)N1 | 8.11% | inactive | inactive | inactive |  |  |  |  |
| Cn1c(CO)c(-c2ccccc2)c2cc([N+](=O)[O-])ccc21 | -4.77% | inactive | inactive | inactive |  |  |  |  |
| Cc1nc(Nc2ccc(F)cc2)nc(N2CCc3ccccc3C2C)c1C (centres undefined) | 11.9% | inactive | inactive | inactive |  |  |  |  |
| CNC(=O)c1ccc2c(c1)CCO[C@H]2CCN1CCN(c2ccc(OC)cc2)CC1 | -25.3% | inactive | inactive | inactive |  |  |  |  |
| COc1ccc(C2Sc3ccccc3N(CCN(C)C)C(=O)C2OC(C)=O)cc1 (centres undefined) | -11.5% | inactive | inactive | inactive |  |  |  |  |
| CCOc1ccc(NC(=S)N2CCC(C(O)(c3ccccc3)c3ccccc3)CC2)cc1 | -0.955% | inactive | inactive | inactive |  |  |  |  |
| CN[C@H](CNC(=O)N1CCC[C@@H]([C@@H](OCCNC(=O)OC)c2cccc(Cl)c2)C1)C[C@H]1CCCOC1 | 11.5% | inactive | inactive | inactive |  |  |  |  |
| Cc1c(C(=O)Nc2ccc(N3CC(C)OC(C)C3)nc2)cccc1-c1ccc(OC(F)(F)F)cc1 (centres undefined) | 20% | inactive | inactive | inactive |  |  |  |  |
